EPAC2 agonist: agonists of human EPAC2 (RAPGEF4). Potency, µM (doses to about 154 µM), without a hit: at the top dose activation, usual class: activators. EPAC2 activation, biochemical qHTS; response scale: 100% = 6.5 mM cAMP response. actives 0.079% (n = 360,000). AID 720711; further: nearly all actives have a fitted effect of over 50% in size
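EPAC2 (100 nM) mixed with Rap1B loaded with BODIPY-GDP (250 nM) plus 50 uM unlabeled GDP; compounds pinned in, 5 min RT, then read every 5 min for 30 min (ex 480, em 540 nm). Normalized to cAMP control.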
USP1-UAF1 inh: blocks the human USP1/UAF1 deubiquitinase complex | Potency, µM (doses to about 57.1 µM), for inactives: at the highest dose activity change, negative = inhibition, hits mostly inhibitors | AID 743255 | actives 0.23% (n = 390,000) | recombinant USP1/UAF1, Ub-Rhodamine cleavage fluorescence; further: on the % scale 0 is the no-effect control and ±100 the full control effect; nearly all actives have a fitted effect of over 60% in size
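1 nM enzyme complex + cpd, 15 min RT; start with Ub-Rho 150nM final; kinetic fluorescence ex 480/em 540, 6 reads q60 s. Buffer 50mM HEPES pH 7.8, 0.5mM EDTA, 0.1 mg/ml BSA, 1mM TCEP, 0.01% Tween-20.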
EPAC2 antagonist: blocks human EPAC2 exchange factor; Q8WZA2; EPAC2 GEF exchange of Rap1B-BODIPY-GDP, fluorescence; Potency, µM (highest dose often 114 µM), for inactives: at the top dose activity, negative = inhibition, most hits filed as inhibitors; actives 0.18% (n = 360,000); AID 720708; further: on the % scale 0 is the no-effect control and ±100 the full control effect; nearly all actives have a fitted effect of over 45% in size
BRCA1 expr act: activators of BRCA1 expression; MCF7-BRCA1-FFLuc reporter, luminescence, 48 h; response scale: scaled: vehicle 0%, 10 µM genistein 100%; Potency, µM (doses to about 46.1 µM), for the others: top-dose activation, hits mostly activators; actives 1.1% (n = 380,000); further: nearly all actives have a fitted effect of over 80% in size
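First, MCF7-BRCA1-FFLuc cells (2000/well) attach for 2 h; next, compounds are pin-added and incubated 48 h at 37 °C; finally, luciferase reagent is added and luminescence read after 15 min.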
EPAC1 antagonist: antagonists of human EPAC1. O95398. EPAC1 GEF assay, Rap1b-BODIPY-GDP exchange fluorescence. AID 720709. actives 0.14% (n = 360,000). Potency, µM (highest dose often 115 µM), without a hit: at the top dose activity change, negative = inhibition, hits mostly inhibitors;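 further: plate controls were vehicle for no effect and positive control for full effect; nearly all actives have a fitted effect of over 50% in size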
Target sequence (O95398 whole entry, looked up): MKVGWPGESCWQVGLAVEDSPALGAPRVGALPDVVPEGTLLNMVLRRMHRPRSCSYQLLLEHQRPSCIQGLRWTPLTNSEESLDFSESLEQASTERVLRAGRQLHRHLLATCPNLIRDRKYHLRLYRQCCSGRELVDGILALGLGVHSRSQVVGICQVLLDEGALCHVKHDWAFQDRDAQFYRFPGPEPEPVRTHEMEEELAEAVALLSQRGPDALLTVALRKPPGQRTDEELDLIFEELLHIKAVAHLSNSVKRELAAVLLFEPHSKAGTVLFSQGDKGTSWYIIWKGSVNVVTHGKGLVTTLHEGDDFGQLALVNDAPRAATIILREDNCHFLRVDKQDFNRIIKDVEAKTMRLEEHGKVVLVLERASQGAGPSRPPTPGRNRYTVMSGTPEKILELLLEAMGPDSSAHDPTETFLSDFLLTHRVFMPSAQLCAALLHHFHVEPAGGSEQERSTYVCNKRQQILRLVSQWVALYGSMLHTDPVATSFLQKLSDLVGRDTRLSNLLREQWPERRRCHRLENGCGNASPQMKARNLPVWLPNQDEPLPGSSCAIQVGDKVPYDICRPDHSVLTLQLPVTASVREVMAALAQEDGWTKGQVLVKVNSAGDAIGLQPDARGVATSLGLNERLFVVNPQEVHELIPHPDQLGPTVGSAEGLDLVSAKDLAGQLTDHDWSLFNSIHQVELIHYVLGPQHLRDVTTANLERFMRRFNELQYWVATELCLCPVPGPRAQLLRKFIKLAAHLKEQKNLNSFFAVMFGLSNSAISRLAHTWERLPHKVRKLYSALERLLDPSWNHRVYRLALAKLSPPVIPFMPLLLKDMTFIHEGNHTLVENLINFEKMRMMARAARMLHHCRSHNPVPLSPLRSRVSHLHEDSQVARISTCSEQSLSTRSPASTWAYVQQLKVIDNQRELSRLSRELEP
EPAC1 ag: agonists of human EPAC1; O95398; EPAC1 agonist qHTS, biochemical assay; response scale: 100% = response to 6.5 mM cAMP; actives 0.073% (n = 360,000); Potency, µM (titrated, usually from 154 µM), for the others: at the top dose activation, hits mostly activators; AID 720707; further: nearly all actives have a fitted effect of over 60% in size
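Nucleotide exchange assay: 100 nM EPAC1 with 250 nM Rap1B loaded with BODIPY-GDP and 50 uM GDP, room temperature. Fluorescence (480/540 nm) read every 5 min for 30 min; signal change normalized to 6.5 mM cAMP as full agonist.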
An asterisk follows results filed as active; ? = inconclusive; . = no result shown; [ ] = remark or other dose. Hits are enriched below; roughly 1.4% of the tested compounds scored in any of these assays. The call rests on the fitted dose curve; in most records, active means well fitted curve in the direction sought with a large enough effect; inconclusive means small, poorly fitted or top-dose-only effect, or another doubt; inactive means no such curve, though single readings can be large; an effect the other way counts as inactive or inconclusive. Potency means the concentration at half of the fitted maximal effect.

SMILES	EPAC2 agonist	USP1-UAF1 inh	EPAC2 antagonist	BRCA1 expr act	EPAC1 antagonist	EPAC1 ag
O=C(Nc1ccc2[nH]ncc2c1)c1ccccc1Cl	1%	-15%	10%	2.8µM*	13%	-10%
O=C(/C=C/c1cccc(O)c1)c1cccnc1	8%	7%	4%	0%	3%	8%
CC(=O)c1sc(NC(=O)c2ccccc2)nc1-c1ccccc1	20%	-23%	-3%	2.8µM*	-1%	-2%
O=C(c1ccc(Cl)s1)N1CCc2ccccc21	5%	-20%	0%	11µM*	4%	1%
Clc1ccc(CN=C2Nc3ccccc3CS2)cc1	24%	-18%	-7%	8.9µM*	2%	22%
CCOc1ccc(NC(=O)c2ccc(F)cc2F)cc1	4%	-7%	0%	11µM*	-4%	-2%
COc1ccc(C(C)NC(=O)Nc2ccc(C(C)=O)cc2)cc1OC (stereo not given)	-5%	-9%	3%	11µM*	17%	-18%
CC(=Nc1ccc(Br)cc1)c1sc2ccccc2c1O	21%	?	1%	4µM*	-3%	-3%
COC(=O)C1CCN(C2CN(Cc3ccccc3)S(=O)(=O)C2)CC1 (stereo not given)	7%	.	15%	13%	9%	3%
CCn1c(=O)c(C(=O)Nc2ccccc2C)c(O)c2ccccc21	10%	-14%	2%	-20%	-6%	3%
Cc1ccc(NC(=O)c2cc3c([nH]c2=O)CC(C)(C)CC3=O)cc1	.	.	.	0%	.	.
COc1ccc(C(=O)Oc2ccc(/C=N/Nc3ccc(Cl)c(C(=O)O)c3)cc2OC)cc1	-16%	?	20µM*	20%	-26%	-2%
Cc1ccc(C)c(OCc2cc(C(=O)N3CCN(C(=O)c4ccco4)CC3)no2)c1	-6%	-4%	-7%	?	-17%	-3%
O=c1cc(-c2ccccc2)nc2cc(-c3ccc(Br)cc3)[nH]n12	-1%	-10%	10%	19%	4%	-16%
COCCn1c(SCC(=O)Nc2ccc3c(c2)OCCO3)nc2c(c1=O)SC(C)C2 (stereo not given)	9%	-6%	1%	8.9µM*	-16%	7%
CCCN1CCc2c(sc3nc(SC)n(-c4ccccc4)c(=O)c23)C1	-5%	-19%	4%	-16%	-22%	-3%
COc1ccc(C)cc1NC(=O)N(Cc1ccc(C)o1)C1CCN(C(C)=O)CC1	.	-10%	.	.	.	.
COc1ccc2cc3cc(C(=O)NCCCN4CCC(C)CC4)oc3nc2c1	9%	-9%	5%	11µM*	1%	8%
O=C(Nc1ccc2[nH]ccc2c1)c1cccs1	13%	-11%	-1%	3.2µM*	-21%	0%
COc1ccc2oc(=N)c(C(=O)Nc3ccccc3)cc2c1	-1%	-28%	1%	50%	0%	0%
CC(C)CCn1cnc2c(cnn2-c2ccc(F)cc2)c1=O	5%	-7%	-1%	8.9µM*	3%	2%
CCc1ccc(CNC(=O)CCSCc2ccccc2F)cc1	.	-5%	.	.	.	.
CC(=O)Oc1ccc(N2C(=O)C3C(C2=O)C(C(=O)c2ccc(Cl)cc2)N2CCCC32)cc1 (stereo not given)	28%	22µM*	5%	-87%	-6%	7%
O=C(O)c1cccc(S(=O)(=O)Nc2cc(Cl)ccc2Cl)c1	8%	-10%	-3%	-2%	-16%	9%
O=C(COC(=O)c1ccc([N+](=O)[O-])s1)Nc1ccc(Cl)cn1	2%	-20%	-10%	-21%	-1%	6%
COC(=O)CN1C(=S)N(c2ccc(OC)cc2)C(=O)/C1=C/c1ccc(N2CCOCC2)cc1	?	28µM*	58%	-6%	31%	?
